# PubChem BioAssay (NCI)
# Compounds without any hit were thinned out: in the full panel of roughly 83,000, 20% have a hit.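 Step 1: grow cells in 96-well plates. Step 2: add test compound at a single concentration. Step 3: incubate 48 h. Step 4: record percent growth.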 A number with no mark means an inactive call. Active and inactive are the calls of the source. How the source made its calls: active means growth percent below 10; inactive means the rest.
# System: OVCAR-8 ovarian
# Test: NCI-60 one-dose screen, 48 h (100 = growth as untreated, 0 = no growth, -100 = all killed)
# Conditions: 10 µM unless noted
row,Compound,growth
1,CCn1cc(-c2ccnc(NCCNS(=O)(=O)c3cccc4ccccc34)c2)c(-c2cccc(O)c2)n1,101%
2,Cc1ccc(-c2cc(O)c(-c3ccc(C)cc3C)cc2O)c(C)c1,47.7%
3,CCc1ccc(-c2ccc(COc3ccc(CC4SC(=O)NC4=O)cc3)cc2)cc1 (stereo not given),77.2%
4,CCCn1ccnc1C(O)c1ccc(OCc2ccccc2)c(OC)c1 (stereo not given),96.7%
5,O=C(Nc1cc(F)cc2cccnc12)c1cnc(N2CCNCC2)cn1,72.4%
6,O=C(CCCSc1nc(-c2ccccc2)cc(-c2ccccc2)n1)NO,5.38% (active)
7,O=C(CCN1CCCCC1)c1ccc(Cl)cc1,113%
8,O=C(NCCCNC(=O)OCc1ccc2c(Br)cc(Br)c(O)c2n1)OCc1ccc2c(Br)cc(Br)c(O)c2n1,-14.6% (active)
9,Cc1ccc(N)c(O)c1,96%
10,COc1cc2c(=O)[nH]c3cc([N+](=O)[O-])ccc3c2cc1[N+](=O)[O-],45.9%
11,C/C=C/C1OC23CCCCC2C(C#N)(C(=N)O3)C1(C#N)C#N (stereo not given),93.9%
12,Cc1ccc(S(=O)(=O)NCCCNc2nccc(-c3c(-c4cccc(F)c4)nc4occn34)n2)cc1,65%
13,COc1ccc2c(c1)C(C)Cc1c(ncnc1-n1cnc3ccccc31)N2C (stereo not given),17.8%
14,Clc1ccccc1/C=N\Nc1ccccn1,90.1%
15,CC(C)C1=NOC(=O)C1=Cc1cn(-c2ccccc2)nc1-c1cccc([N+](=O)[O-])c1,58%
16,CC(C)C1=NOC(=O)C1=Cc1cn(-c2cccnc2)nc1-c1ccccc1,89.9%
17,O=C1COCCN1c1ccc(NCc2cn(Cc3ccccc3)c3ccccc23)cc1,93.7%
18,COc1ccc(N(c2nc(-c3ccc([N+](=O)[O-])cc3)cs2)C(C)C)cc1,89.6%
19,OC(c1ccc(Cl)cc1)(c1ccc(Cl)cc1)C(O)(c1ccc(Cl)cc1)c1ccc(Cl)cc1,56.8%
20,O=C(NCc1ccc(Cn2c(=O)sn(-c3ccccc3)c2=O)cc1)OCc1ccc2c(Br)cc(Br)c(O)c2n1,0.865% (active)
21,O=S(=O)(NCCNc1nccc(-c2c(-c3cccc(F)c3)nc3occn23)n1)c1ccc(C(F)(F)F)cc1,87.5%
22,O=C(Nc1ccc(Cl)c(C(F)(F)F)c1)Nc1ccc(-c2cccnc2)cc1N1CCC(CO)CC1,26.8%
23,O=C(CCNCc1ccccc1)c1ccccc1,112%

# System: OVCAR-5 ovarian
# Test: as above
# Conditions: 10 µM unless noted
row,Compound,growth
1,CCNc1cc2c(cc1Br)-c1ccccc1C2=O,115%
2,Cn1cc(-c2noc(-c3cn(C)c4ncccc34)n2)c2cc(Cl)ccc21,79.7%
3,N#Cc1ccc(-c2ccc(COc3ccc(CC4SC(=O)NC4=O)cc3)cc2)cc1 (stereo not given),96.2%
4,O=C(N[C@@H]1CCCc2ccccc21)[C@H](CCC(=O)N1CCN(C2CCCCC2)CC1)N1C(=O)[C@@H](N2C(=O)OC[C@@H]2c2ccccc2)[C@H]1/C=C/c1ccccc1,93.5%
5,CCOC(=O)/C(C#N)=C(\C)CCc1ccccc1,108%
6,COc1ccc(C(=O)CSc2nccc(Nc3ccc(C(=O)O)cc3)n2)cc1,103%
7,O=C(NCCCCCCCNC(=O)OCc1ccc2c(Cl)cc(Cl)c(O)c2n1)OCc1ccc2c(Cl)cc(Cl)c(O)c2n1,-76.8% (active)
8,CCN(CCO)CCC(=O)c1ccc([N+](=O)[O-])cc1,116%
9,CCOC(=O)COc1c(C)cc(SSc2cc(C)c(OCC(=O)OCC)c(C)c2)cc1C,128%
10,CC(C)C1=NOC(=O)C1=Cc1cn(-c2ccco2)nc1-c1ccccc1,114%
11,CCOC(=O)Nc1ccc2c(c1)/C(=N\NC(=S)NC)c1ccccc1-2,97.8%
12,COc1ccc(/C=C(/C(=O)c2ccc(Cl)cc2)C(=O)C(F)(F)F)cc1,103%
13,O=[N+]([O-])c1cccc(N=NNc2cccc([N+](=O)[O-])c2)c1,94.6%
14,COc1ccc2c(c1)c(-c1noc(-c3cn(C)c4ncc(F)cc34)n1)cn2C,87.6%
15,CCn1cc(-c2ccnc(NCCNS(=O)(=O)c3cccc4ccccc34)c2)c(-c2cccc(O)c2)n1,123%
16,Cc1ccc(-c2cc(O)c(-c3ccc(C)cc3C)cc2O)c(C)c1,96.9%
17,CCc1ccc(-c2ccc(COc3ccc(CC4SC(=O)NC4=O)cc3)cc2)cc1 (stereo not given),91.2%
18,CCCn1ccnc1C(O)c1ccc(OCc2ccccc2)c(OC)c1 (stereo not given),93.3%
19,O=C(Nc1cc(F)cc2cccnc12)c1cnc(N2CCNCC2)cn1,83.4%

row,Compound,growth
1,O=C(CCCSc1nc(-c2ccccc2)cc(-c2ccccc2)n1)NO,9.78% (active)
2,O=C(CCN1CCCCC1)c1ccc(Cl)cc1,102%
3,O=C(NCCCNC(=O)OCc1ccc2c(Br)cc(Br)c(O)c2n1)OCc1ccc2c(Br)cc(Br)c(O)c2n1,-63% (active)
4,Cc1ccc(N)c(O)c1,108%
5,COc1cc2c(=O)[nH]c3cc([N+](=O)[O-])ccc3c2cc1[N+](=O)[O-],74.1%
6,C/C=C/C1OC23CCCCC2C(C#N)(C(=N)O3)C1(C#N)C#N (stereo not given),103%
7,Cc1ccc(S(=O)(=O)NCCCNc2nccc(-c3c(-c4cccc(F)c4)nc4occn34)n2)cc1,96.5%
8,COc1ccc2c(c1)C(C)Cc1c(ncnc1-n1cnc3ccccc31)N2C (stereo not given),48.7%
9,Clc1ccccc1/C=N\Nc1ccccn1,104%
10,CC(C)C1=NOC(=O)C1=Cc1cn(-c2ccccc2)nc1-c1cccc([N+](=O)[O-])c1,106%
11,CC(C)C1=NOC(=O)C1=Cc1cn(-c2cccnc2)nc1-c1ccccc1,100%
12,O=C1COCCN1c1ccc(NCc2cn(Cc3ccccc3)c3ccccc23)cc1,-23.8% (active)
13,COc1ccc(N(c2nc(-c3ccc([N+](=O)[O-])cc3)cs2)C(C)C)cc1,109%
14,OC(c1ccc(Cl)cc1)(c1ccc(Cl)cc1)C(O)(c1ccc(Cl)cc1)c1ccc(Cl)cc1,71.7%
15,O=C(NCc1ccc(Cn2c(=O)sn(-c3ccccc3)c2=O)cc1)OCc1ccc2c(Br)cc(Br)c(O)c2n1,-62.7% (active)
16,O=S(=O)(NCCNc1nccc(-c2c(-c3cccc(F)c3)nc3occn23)n1)c1ccc(C(F)(F)F)cc1,102%
17,O=C(Nc1ccc(Cl)c(C(F)(F)F)c1)Nc1ccc(-c2cccnc2)cc1N1CCC(CO)CC1,39.4%
18,O=C(CCNCc1ccccc1)c1ccccc1,103%
